Experimental data from PubChem BioAssay.
Active and inactive are the calls of the source.

Columns and labels:
[1] = small molecules captured by biotinylated probe aFSTL3 – biochemical, small-molecule microarray, fluorescence 635/667, stem cell growth factor project, primary screen (AID 1064); settings: higher = more signal;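 note: measures binding of the biotinylated anti-FSTL3 antibody to printed compounds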
[2] = binders from COS7 lysate, DM2A8 probe, primary screen, torsin A project, cell lysate, small-molecule microarray, fluorescence 635/667 (AID 1065); settings: higher = more signal, COS7 lysate expressing mutant human TOR1A
[3] = small molecules captured by biotinylated probe aFGF2 – biochemical, small-molecule microarray, fluorescence 635/667, stem cell growth factor project, primary screen (AID 1067); settings: higher = more signal;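 note: measures binding of biotinylated aFGF2 protein to printed compounds on slides; z-score merges feature fluorescence and signal-to-noise across triplicate slides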
[4] = small molecules captured by biotinylated probe aFGF10 – biochemical, small-molecule microarray, fluorescence 635/667, stem cell growth factor project, primary screen (AID 1071); settings: higher = more signal;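 note: score merges 667 nm spot intensity and signal to noise from triplicate slides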
[5] = target: Neurogenic locus notch homolog protein 2 (Homo sapiens) (UniProt Q04721); assay: small molecules binding Notch2 protein – biochemical, small-molecule microarray, 635 nm fluorescence, stem cell growth factors, primary screen (AID 1073); settings: higher = more signal
Chain of Neurogenic locus notch homolog protein 2 (Homo sapiens) (Q04721 whole entry, looked up, canonical isoform): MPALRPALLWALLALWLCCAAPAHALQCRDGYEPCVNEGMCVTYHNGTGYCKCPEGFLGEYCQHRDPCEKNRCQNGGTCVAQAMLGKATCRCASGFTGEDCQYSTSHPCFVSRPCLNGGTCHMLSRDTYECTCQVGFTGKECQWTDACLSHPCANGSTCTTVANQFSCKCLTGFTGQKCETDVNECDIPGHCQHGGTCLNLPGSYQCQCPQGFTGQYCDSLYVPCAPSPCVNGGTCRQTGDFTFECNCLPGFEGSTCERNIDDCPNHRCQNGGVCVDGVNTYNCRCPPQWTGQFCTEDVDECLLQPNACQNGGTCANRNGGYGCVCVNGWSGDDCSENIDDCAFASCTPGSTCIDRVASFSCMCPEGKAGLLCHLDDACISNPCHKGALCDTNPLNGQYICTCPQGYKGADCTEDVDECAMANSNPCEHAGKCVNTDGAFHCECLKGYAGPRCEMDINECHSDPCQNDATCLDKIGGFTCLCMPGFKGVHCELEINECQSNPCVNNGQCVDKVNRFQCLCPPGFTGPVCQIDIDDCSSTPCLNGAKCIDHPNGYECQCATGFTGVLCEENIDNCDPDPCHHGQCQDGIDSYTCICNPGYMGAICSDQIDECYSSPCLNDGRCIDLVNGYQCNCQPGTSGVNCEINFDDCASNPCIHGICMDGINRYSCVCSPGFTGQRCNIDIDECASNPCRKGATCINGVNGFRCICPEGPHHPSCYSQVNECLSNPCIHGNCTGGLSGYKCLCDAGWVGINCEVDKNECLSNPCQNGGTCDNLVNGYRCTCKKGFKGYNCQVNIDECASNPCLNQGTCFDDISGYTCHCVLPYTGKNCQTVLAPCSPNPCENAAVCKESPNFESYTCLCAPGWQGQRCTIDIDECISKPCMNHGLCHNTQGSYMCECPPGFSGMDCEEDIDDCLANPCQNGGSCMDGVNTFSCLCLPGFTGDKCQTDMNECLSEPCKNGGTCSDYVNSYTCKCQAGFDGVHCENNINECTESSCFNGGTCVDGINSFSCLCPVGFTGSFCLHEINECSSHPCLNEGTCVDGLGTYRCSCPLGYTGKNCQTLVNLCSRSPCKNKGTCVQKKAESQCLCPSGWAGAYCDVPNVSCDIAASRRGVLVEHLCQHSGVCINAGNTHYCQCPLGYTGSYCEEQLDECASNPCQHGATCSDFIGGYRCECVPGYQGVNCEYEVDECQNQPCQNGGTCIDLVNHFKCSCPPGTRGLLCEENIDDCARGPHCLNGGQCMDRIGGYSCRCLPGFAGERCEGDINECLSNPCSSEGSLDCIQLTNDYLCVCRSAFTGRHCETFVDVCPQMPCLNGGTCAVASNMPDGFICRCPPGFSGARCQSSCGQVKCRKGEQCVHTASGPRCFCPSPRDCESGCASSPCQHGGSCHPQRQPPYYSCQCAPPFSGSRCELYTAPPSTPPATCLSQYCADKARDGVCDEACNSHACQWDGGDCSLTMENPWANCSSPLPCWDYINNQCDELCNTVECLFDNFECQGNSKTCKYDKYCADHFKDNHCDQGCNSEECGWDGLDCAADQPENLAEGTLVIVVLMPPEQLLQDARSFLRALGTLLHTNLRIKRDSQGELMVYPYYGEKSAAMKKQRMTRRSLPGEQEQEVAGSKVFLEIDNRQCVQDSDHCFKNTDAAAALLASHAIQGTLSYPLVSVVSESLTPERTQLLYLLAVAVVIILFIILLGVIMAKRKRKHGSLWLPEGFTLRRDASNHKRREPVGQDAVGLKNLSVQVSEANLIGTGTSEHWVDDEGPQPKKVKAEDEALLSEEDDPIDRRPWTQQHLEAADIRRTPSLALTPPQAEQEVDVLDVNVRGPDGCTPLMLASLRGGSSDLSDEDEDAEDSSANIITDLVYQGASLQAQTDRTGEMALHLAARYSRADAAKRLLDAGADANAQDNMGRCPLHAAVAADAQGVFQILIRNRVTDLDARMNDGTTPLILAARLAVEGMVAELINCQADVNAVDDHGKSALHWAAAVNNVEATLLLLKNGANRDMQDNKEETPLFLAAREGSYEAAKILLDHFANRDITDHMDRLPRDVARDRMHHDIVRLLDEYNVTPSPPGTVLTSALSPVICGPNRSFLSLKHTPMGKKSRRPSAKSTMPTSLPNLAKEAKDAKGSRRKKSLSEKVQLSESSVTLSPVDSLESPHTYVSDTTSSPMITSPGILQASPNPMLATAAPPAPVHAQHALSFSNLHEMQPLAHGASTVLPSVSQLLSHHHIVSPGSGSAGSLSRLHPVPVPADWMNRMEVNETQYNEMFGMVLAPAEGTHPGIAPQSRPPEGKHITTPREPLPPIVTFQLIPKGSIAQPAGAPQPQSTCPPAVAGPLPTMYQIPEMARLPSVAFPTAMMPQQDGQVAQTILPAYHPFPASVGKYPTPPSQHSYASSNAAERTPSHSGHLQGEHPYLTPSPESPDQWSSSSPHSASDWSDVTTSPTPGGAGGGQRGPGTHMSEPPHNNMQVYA

[6] = target: Pro-neuregulin-1, membrane-bound isoform (Homo sapiens) (UniProt Q02297); assay: small molecules binding neuregulin-1 protein – biochemical, small-molecule microarray, fluorescence 635/667, psychiatric disease protein project, primary screen (AID 1075); settings: NRG1 binding, 635 nm fluorescence, higher = more signal;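 note: score combines 667 nm spot fluorescence with signal to noise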
Chain of Pro-neuregulin-1, membrane-bound isoform (Homo sapiens) (Q02297 whole entry, looked up, the tested form may be a part, canonical isoform): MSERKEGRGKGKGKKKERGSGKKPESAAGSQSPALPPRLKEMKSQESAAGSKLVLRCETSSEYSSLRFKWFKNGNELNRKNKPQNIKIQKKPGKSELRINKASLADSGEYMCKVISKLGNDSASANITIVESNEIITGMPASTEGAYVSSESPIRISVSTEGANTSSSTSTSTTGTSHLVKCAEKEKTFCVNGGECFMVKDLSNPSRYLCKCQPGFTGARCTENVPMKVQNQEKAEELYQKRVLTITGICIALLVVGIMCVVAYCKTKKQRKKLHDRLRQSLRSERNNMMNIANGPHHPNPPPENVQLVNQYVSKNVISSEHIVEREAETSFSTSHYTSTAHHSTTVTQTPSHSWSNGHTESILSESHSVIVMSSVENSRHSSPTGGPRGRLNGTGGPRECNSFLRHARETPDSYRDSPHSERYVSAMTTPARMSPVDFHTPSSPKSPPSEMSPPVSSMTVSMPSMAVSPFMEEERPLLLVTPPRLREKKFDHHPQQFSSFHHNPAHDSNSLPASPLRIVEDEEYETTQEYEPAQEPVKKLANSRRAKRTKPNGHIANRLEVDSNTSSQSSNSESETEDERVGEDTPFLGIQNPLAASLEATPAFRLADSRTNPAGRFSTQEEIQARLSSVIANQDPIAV

[7] = test system: Neuregulin-1 EGF-like domain; assay: small molecules binding NRG1 EGF domain – biochemical, small-molecule microarray, 635 nm fluorescence, primary screen (AID 1081); settings: higher = more signal;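 note: binding of the protein to compounds printed on small-molecule microarray slides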
[8] = FRG1 expression reporter modulators in myotubes – cell-based, C2C12 myotubes, firefly/Renilla luciferase, luminescence, FRG1 inhibition for FSHD, primary screen (AID 1084); settings: FRG1 promoter luciferase, higher = more signal, called active from +8 up or from −8 down
[9] = small molecules captured by biotinylated probe aFST – biochemical, small-molecule microarray, fluorescence 635/667, stem cell growth factor project, primary screen (AID 1086); settings: higher = more signal;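 note: score merges 667 nm fluorescence with signal-to-noise of each printed compound spot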
[10] = binders of probe aHhip on microarray, primary screen, stem cell growth factor project, biochemical, small-molecule microarray, fluorescence 635/667 (AID 1087); settings: higher = more signal;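 note: score merges spot fluorescence at 667nm with spot signal to noise ratio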
[11] = test system: PRMT1 (protein arginine N-methyltransferase 1); assay: small molecules binding arginine methyltransferase PRMT1 – biochemical, small-molecule microarray, 635 nm fluorescence, primary screen (AID 1088); settings: higher = more signal;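 note: binding of Prmt1 protein to compounds spotted on small-molecule microarray slides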
[12] = growth effects on S. cerevisiae YJM789 – YJM789 clinical isolate, OD600, 24 h, basal, primary screen (AID 1089); settings: higher = more signal, called active from +8 up or from −8 down;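 note: growth of clinical yeast isolate S. cerevisiae YJM 789 seeded 1000 cells per well; test concentration not given here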
[13] = S. pombe growth modifiers, basal conditions – strain 972, OD600, 24 h, no modulator, primary screen (AID 1090);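 note: basal condition with compound alone and no growth modifier present; test concentration not given here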; settings: S. pombe 972 growth, higher = more signal, called active from +8 up or from −8 down
[14] = budding yeast growth modifiers under rapamycin – strain BY4716, OD600, 96 h, primary screen (AID 1091); note: test concentration not given here; settings: S. cerevisiae BY4716 + rapamycin, higher = more signal, called active from +8 up or from −8 down
[15] = target: Torsin-1A-interacting protein 2 (Homo sapiens) (UniProt Q8NFQ8); assay: small molecules binding lysate-expressed LULL1 – cell lysate, human LULL1 lysate, 635/667 nm fluorescence, primary screen (AID 1092); settings: small-molecule microarray, hLULL1 lysate binding, 635 nm fluorescence; higher = more signal;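 note: probe is lysate of COS7 cells overexpressing human LULL1; score merges per-feature 667 nm fluorescence with signal-to-noise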
Chain of Torsin-1A-interacting protein 2 (Homo sapiens) (Q8NFQ8 whole entry, looked up): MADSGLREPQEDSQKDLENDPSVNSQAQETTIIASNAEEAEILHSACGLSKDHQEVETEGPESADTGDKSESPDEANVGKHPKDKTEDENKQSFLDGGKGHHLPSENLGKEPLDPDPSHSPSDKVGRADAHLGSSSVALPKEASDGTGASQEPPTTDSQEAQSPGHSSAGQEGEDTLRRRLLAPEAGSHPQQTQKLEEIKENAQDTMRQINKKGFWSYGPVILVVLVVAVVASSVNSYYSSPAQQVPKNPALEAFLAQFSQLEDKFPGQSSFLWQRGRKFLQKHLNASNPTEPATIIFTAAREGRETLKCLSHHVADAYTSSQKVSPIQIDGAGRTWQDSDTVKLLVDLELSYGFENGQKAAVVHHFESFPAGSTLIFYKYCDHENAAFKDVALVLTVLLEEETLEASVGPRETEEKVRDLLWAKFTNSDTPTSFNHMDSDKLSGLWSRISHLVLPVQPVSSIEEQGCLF

[16] = optical density change of DRC41 E. coli – strain DRC41, OD650, 24 h, E. coli filamentation project, primary screen (AID 1093);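 note: MC1000 strain lacking acrAB efflux and sulA so SOS filamentation is blocked; test concentration not given here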; settings: E. coli DRC41 growth, higher = more signal, called active from +8 up or from −8 down
[17] = probe aLefty2 binding to arrayed compounds – biochemical, biotinylated probe, 635/667 nm fluorescence, primary screen (AID 1094); settings: small-molecule microarray, higher = more signal;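 note: score merges spot fluorescence near 667 nm with spot signal-to-noise ratio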
[18] = test system: Noggin (protein binding on small-molecule microarray); assay: small molecules binding Noggin protein – biochemical, 635/667 nm fluorescence, primary screen (AID 1095); settings: 635 nm fluorescence, higher = more signal;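 note: score merges 667 nm feature fluorescence with signal to noise over triplicate slides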
[19] = target: Neurogenic locus notch homolog protein 3 (Homo sapiens) (UniProt Q9UM47); assay: small molecules binding NOTCH3 protein – biochemical, 635/667 nm fluorescence, primary screen (AID 1096); settings: small-molecule microarray, 635 nm fluorescence, higher = more signal
[20] = probe aEGFR binding to arrayed compounds – biochemical, biotinylated probe, 635/667 nm fluorescence, primary screen (AID 1097); settings: small-molecule microarray, higher = more signal;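 note: probe is a biotinylated anti-EGFR antibody binding compounds printed on slides; score combines fluorescence near 667 nm and signal to noise of each spot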

| SMILES | composite z-score [1] | composite z-score [2] | composite z-score [3] | composite z-score [4] | composite z-score [5] | composite z-score [6] | composite z-score [7] | z-score [8] | composite z-score [9] | composite z-score [10] | composite z-score [11] | z-score [12] | z-score [13] | z-score [14] | composite z-score [15] | z-score [16] | composite z-score [17] | composite z-score [18] | composite z-score [19] | composite z-score [20] |
| --- | --- | --- | --- | --- | --- | --- | --- | --- | --- | --- | --- | --- | --- | --- | --- | --- | --- | --- | --- | --- |
| COc1ccc(C#Cc2ccc3c(c2)[C@]2(C(=O)N3)[C@H](c3ccc(OCCO)cc3)N3[C@H](c4ccccc4)[C@H](c4ccccc4)OC(=O)[C@H]3[C@@H]2C(=O)N2CCN(c3ncccn3)CC2)cc1 | -0.176 | 0.07 | -0.093 | 0.344 | 1.2 | -0.132 | 0.135 | 0.781 (inactive) | -0.0006 | -0.318 | 0.61 | 1.86 (inactive) | 1.23 (inactive) | 4.94 (inactive) | 1.51 | 2.6 (inactive) | -0.105 | 0.346 | 0.824 | -0.0928 |
| O=C1O[C@H](c2ccccc2)[C@H](c2ccccc2)N2[C@H]1[C@@H](C(=O)N1CCCCCCC1)[C@]1(C(=O)Nc3ccccc31)[C@H]2c1ccc(O)cc1 | 4.2 | 2.71 | 1.1 | 1.61 | 1.83 | 2.55 | 1.37 | 0.168 (inactive) | 3.92 | 4.73 | 1.55 | 0.532 (inactive) | 0.556 (inactive) | 0.874 (inactive) | 4.82 | 0.248 (inactive) | 2.02 | 2.26 | 1.01 | 1.5 |
| COC(=O)[C@@]1(Cc2ccc(F)cc2)[C@H]2c3cc(C(=O)N(C)C)n(Cc4ccc(C)c(F)c4F)c3C[C@H]2CN1C(=O)c1ccccc1 | 0.896 | 0.0685 | 0.0697 | 0.795 | 1.62 | 1.71 | 1.36 | 0.55 (inactive) | 0.758 | 0.177 | -0.495 | 0.28 (inactive) | 1.18 (inactive) | 0.934 (inactive) | 3.18 | 0.583 (inactive) | 0.439 | -0.724 | 0.876 | 0.856 |
| CCOC(=O)C1=CC[C@@H](c2cccc(Br)c2)N(S(=O)(=O)c2ccc(C)cc2)[C@H]1c1ccc([N+](=O)[O-])cc1 | -0.508 | 2.18 | -0.0535 | 0.928 | 1.52 | 0.674 | 1.11 | -1.74 (inactive) | 0.339 | 0.305 | 1.53 | -0.412 (inactive) | -5.06 (inactive) | 3.93 (inactive) | 2.96 | -0.3 (inactive) | -0.0615 | 0.496 | 1.15 | 0.254 |
| COCCOC(=O)N1C(=O)[C@@]2(c3cc(C#Cc4ccc(OC)cc4)ccc31)[C@H](c1ccc(OCCO)cc1)N1[C@H](c3ccccc3)[C@H](c3ccccc3)OC(=O)[C@H]1[C@@H]2C(N)=O | 0.261 | 1.24 | -0.0128 | 0.646 | 1.46 | 1.25 | 1.26 | 1.06 (inactive) | 0.851 | 0.0972 | 1.54 | 1.37 (inactive) | 1.87 (inactive) | 5.01 (inactive) | 1.64 | 1.37 (inactive) | 0.172 | 1.45 | 1.02 | 0.0593 |
